Bioassay records as filed in PubChem BioAssay.
Only some compounds are listed: those with a hit (about 3.5% of all), similar ones and a draw of the others.
FBPA Giardia inh = blocks Giardia fructose-bisphosphate aldolase activity. A8B2U2. purified Giardia FBPA. Potency, µM (series often up to 59.6 µM), without a hit: top-dose activity, negative = inhibition, hits mostly inhibitors. 290,000 tested, 0.71% active; also: potency is read from the fitted curve at half-maximal effect; % is scaled to controls: 0 for no effect and ±100 for the full control effect; nearly all actives have a fitted effect of over 55% in size
Target sequence (A8B2U2 whole entry, looked up): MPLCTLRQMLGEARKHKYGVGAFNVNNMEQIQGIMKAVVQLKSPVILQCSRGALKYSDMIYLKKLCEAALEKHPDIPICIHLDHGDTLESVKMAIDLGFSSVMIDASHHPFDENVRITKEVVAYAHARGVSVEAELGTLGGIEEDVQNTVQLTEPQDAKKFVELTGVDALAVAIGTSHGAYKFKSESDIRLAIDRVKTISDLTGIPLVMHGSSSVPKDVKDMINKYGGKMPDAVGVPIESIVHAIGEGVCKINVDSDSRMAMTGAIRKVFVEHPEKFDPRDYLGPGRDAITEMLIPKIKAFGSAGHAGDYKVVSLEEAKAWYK
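Giardia FBPA (40 nM reagent) was preincubated 10 min at RT with compound (up to 57.5 uM final), then substrate plus GAPDH/TPI/NAD/arsenate coupling system with diaphorase/resazurin was added; resorufin fluorescence (525/598 nm) was read after 20 min.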
Sm TGR block = S. mansoni TGR enzyme inhibition; purified TGR, DTNB reduction, TNB absorbance 405 nm; Potency, µM (top dose mostly 114 µM), for the others: at the highest dose activity change, negative = inhibition, most hits filed as inhibitors; 360,000 tested, 3% active; AID 485364; also: potency is read from the fitted curve at half-maximal effect; % is scaled to controls: 0 for no effect and ±100 for the full control effect; nearly all actives have a fitted effect of over 60% in size
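TGR 20 nM + NADPH 100 uM (dispensed conc.), cpd preinc 15 min RT; start with NADPH (500 uM addition) then DTNB (15 mM addition). Kinetic TNB absorbance, 405 nm filter. Four-parameter Hill fit across titration.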
TbPYK inhibitor = T. brucei pyruvate kinase inhibition | TbPYK enzyme, Kinase-Glo Plus ATP luminescence, 45 min | Q57TT1 | 410,000 tested, 0.12% active | Potency, µM (titrated, usually from 76.8 µM), for the others: at the top dose activity, negative = inhibition, most hits filed as inhibitors; also: potency is read from the fitted curve at half-maximal effect; % is scaled to controls: 0 for no effect and ±100 for the full control effect; nearly all actives have a fitted effect of over 50% in size
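In this concentration-response screen, enzyme-free wells defined baseline while DMSO plates tracked drift. Each reaction combined TbPYK, substrate, compound and 130 uM ADP for 45 min at room temperature. Kinase-Glo Plus luminescence gave the signal.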
LmPK inhibitor = blocks Leishmania mexicana pyruvate kinase activity | Q27686 | purified LmPK, Kinase-Glo ATP luminescence, 1 h | Potency, µM (highest dose often 57.5 µM), without a hit: at the top dose activity change, negative = inhibition, usual class: inhibitors | 290,000 tested, 0.37% active | AID 1721; also: potency is read from the fitted curve at half-maximal effect; % is scaled to controls: 0 for no effect and ±100 for the full control effect
Target sequence (Q27686 whole entry, looked up): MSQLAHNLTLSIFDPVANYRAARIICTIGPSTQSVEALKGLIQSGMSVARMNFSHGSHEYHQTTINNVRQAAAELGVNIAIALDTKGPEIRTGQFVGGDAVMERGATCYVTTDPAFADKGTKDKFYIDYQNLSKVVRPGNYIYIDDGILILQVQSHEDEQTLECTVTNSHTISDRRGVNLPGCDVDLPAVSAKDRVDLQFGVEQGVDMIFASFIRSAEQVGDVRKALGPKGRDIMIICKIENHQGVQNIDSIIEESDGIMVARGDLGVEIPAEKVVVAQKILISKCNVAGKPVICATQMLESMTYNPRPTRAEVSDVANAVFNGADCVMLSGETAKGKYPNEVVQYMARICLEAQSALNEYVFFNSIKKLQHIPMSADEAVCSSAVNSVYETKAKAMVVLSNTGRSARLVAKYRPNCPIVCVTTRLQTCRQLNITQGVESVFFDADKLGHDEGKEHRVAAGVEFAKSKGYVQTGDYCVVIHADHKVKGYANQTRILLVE
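Purified LmPK (0.1 nM) converted ADP (0.1 mM) to ATP with PEP (0.5 mM) in imidazole buffer pH 7.2 with KCl and MgCl2, 1 h at room temperature. ATP was read by Kinase-Glo luminescence; data normalized to uninhibited and no-enzyme controls.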
NS1 inh = inhibitors of influenza NS1 protein function. AID 2326. 270,000 tested, 0.4% active. Potency, µM (highest dose often 46.1 µM), for inactives: at the top dose activity, positive = more growth; calls by dose curve; also: potency is read from the fitted curve at half-maximal effect; actives are rising curves; nearly all actives have a fitted effect of over 50% in size
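S. cerevisiae expressing influenza A NS1, grown in glucose, washed, then diluted 1:100 into pH 6.0 -URA galactose medium with 23 nl compound. Growth recovery read as OD600; NS1-free strain serves as control.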
RE007 growth inh = less growth of the S. pombe RE007 Vpr strain; S. pombe RE007 Vpr strain, BacTiter-Glo ATP luminescence, 24 h; Potency, µM (titrated, usually from 92.2 µM), for the others: top-dose activity change, negative = less growth, most hits filed as inhibitors; 360,000 tested, 0.21% active; AID 651644; active = well fitted falling curve with a large enough effect; inconclusive = small, poorly fitted or top-dose-only effect; inactive = no such curve, though single readings can be large or run the other way; also: potency is read from the fitted curve at half-maximal effect; % is scaled to controls: 0 for no effect and ±100 for the full control effect; nearly all actives have a fitted effect of over 50% in size
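Fission yeast strain RE007, carrying one chromosomally integrated HIV-1 vpr copy, was seeded at OD 0.01 in PMG+AL medium with 23 nL pinned compound. After 24 h at 30 °C and 99% humidity, viability was read by BacTiter-Glo luminescence.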
NS1 inh valid = influenza NS1 function inhibition validation; activity change, negative = inhibition, % at 32.9 µM; shares compounds with NS1 inh; 1,400 tested, under 10 active; influenza NS1 function cell assay, 15-point titration; calls by dose curve; also: 0% is about no effect
The depositor's hits bear a star; ? = inconclusive; · = not tested or not shown; [ ] = remark or other dose. Unless noted, calls follow the shape of the dose curve; as a rule, active = well fitted curve in the direction sought with a large enough effect; inconclusive = small, poorly fitted or top-dose-only effect, or another doubt; inactive = no such curve, though single readings can be large; an effect the other way counts as inactive or inconclusive.

SMILES	FBPA Giardia inh	Sm TGR block	TbPYK inhibitor	LmPK inhibitor	NS1 inh	RE007 growth inh	NS1 inh valid
COc1cc(NC(=S)N2CCC(C(O)(c3ccccc3)c3ccccc3)CC2)cc(OC)c1	3.1%	1.1%	-2.3%	1.9%	4.47µM*	-10.9%	13.3
Nc1nc(-c2ccco2)cs1	?	?	-3.1%	0.2%	0.5%	1.9%	·
CCc1ccccc1NC(=O)CSc1nc(-c2cccc(Cl)c2)nc2c1Cc1c(CO)cnc(C)c1O2	·	-22.0%	-1.0%	·	·	·	·
CC1CC(C)CN(S(=O)(=O)N2CCC(C(=O)NCCc3ccccc3)CC2)C1 (stereo not drawn)	-0.3%	7.0%	3.6%	-1.7%	?	-3.4%	-5.9
CC1(C)CC(=O)C(CC(=O)Nc2ccc(S(N)(=O)=O)cc2)=C(O)C1	5.4%	-35.5%	3.1%	-0.9%	6.3%	-3.8%	·
COc1cccc(N(C(=O)Cn2nnc(-c3ccc(C)cc3)n2)C(C(=O)NC(C)(C)C)c2c[nH]c3ccccc23)c1 (stereo not drawn)	-9.3%	1.2%	3.7%	0.1%	?	0.7%	16.6
COc1ccc(N2CCN(C(=O)CSc3nc4ccccc4c(=O)[nH]3)CC2)cc1	-10.7%	-5.7%	4.1%	-2.5%	11.2%	9.9%	·
Cc1c(Nc2nc3ccccc3nc2NS(=O)(=O)c2cccc(Cl)c2)c(=O)n(-c2ccccc2)n1C	7.7%	7.5%	9.4%	7.7%	8.91µM*	-1.6%	12.5
CCCCC12CN3CC(C)(CN(C1)C3c1c[nH]c3ccccc13)C2=O (stereo not drawn)	·	-0.9%	-0.6%	·	·	·	·
Cc1cnn(-c2cc(N/N=C/c3ccccc3Cl)ncn2)c1	10.8%	41.9%	2.3%	5.2%	14.1µM*	-4.0%	-13.9
CN(C)c1ccc(/C=N/NC(=O)c2ccc(CN3C(=O)c4cccc5cccc3c45)cc2)cc1	-14.0%	5.1%	·	8.8%	4.47µM*	·	5.5
O=C(CSc1nnc(-c2ccccc2)n1-c1ccccc1)NCc1ccco1	4.5%	-0.7%	-1.3%	8.0%	17.8µM*	2.3%	0.5
O=C(c1ccoc1)N1CCC2(CC1)Oc1ccc(Cl)cc1C(=O)C21CC(c2ccccc2)=NO1 (stereo not drawn)	0.7%	-17.8%	-2.8%	4.2%	-1.9%	-0.3%	·
OCCN1CCN(C(=S)c2ccc(Cl)cc2)CC1	-16.5%	-21.0%	?	-4.7%	4.8%	18.2%	·
CCn1nc(C)cc1C(=O)N1CCCC(N2CCN(c3cccc(Cl)c3)CC2)C1 (stereo not drawn)	·	1.9%	·	-1.3%	-22.3%	·	·
Cc1cc(OCC(=O)N[C@@H](CSCc2ccccc2)C(=O)O)c2c(C)c(C)c(=O)oc2c1	5.1%	-11.8%	5.0%	5.9%	12.6µM*	-9.6%	?
O=S(=O)(c1ccc(C2CCCCC2)cc1)N1CCOCC1	-1.7%	-1.8%	-8.6%	4.7%	-13.4%	23.2%	·
CC(=O)c1c(COC(=O)c2cccnc2)nc2ccccc2[n+]1[O-]	-5.4%	9.4%[11.4 µM]	-17.0%	7.8%	5.01µM*	4.7%	18.3
CC(=O)N1CCN=C1SCc1ccccc1F	-1.6%	-8.9%	-4.7%	3.9%	1.26µM*	9.2%	5.0
COc1ccc(C(=O)N/C(=C/c2cccs2)C(=O)N2CCN(C)CC2)cc1	·	·	-19.1%	·	·	-0.3%	·
O=C(CCSCc1cnn(-c2ccccc2)c1-n1cccc1)NCc1ccccc1Cl	·	-6.3%	-4.5%	·	·	·	·
CC1(C)Cc2c(C#N)c(N3CCN(C(=O)c4ccco4)CC3)nc(-c3ccco3)c2CS1	-28.6%	2.82µM*	?	3.2%	7.94µM*	-1.2%	-36.8
O=C(NCc1ccc2[nH]c3c(c2c1)CCCC3)c1ccc(S(=O)(=O)N2CCCCC2)cc1	-2.0%	1.0%	3.5%	0.7%	5.01µM*	-9.8%	6.2
CCC1Oc2ccc(C)cc2N(CC(=O)NCCCN2CCCCC2C)C1=O (stereo not drawn)	-5.7%	-3.4%	0.1%	7.3%	?	-2.7%	-18.9
CCOC(=O)c1c(C)[nH]c(C(=O)/C(C#N)=C/c2ccc(OCC)cc2)c1C	-1.6%	-12.0%	-2.9%	1.2%	3.98µM*	·	-21.2
SMILES	FBPA Giardia inh	Sm TGR block	TbPYK inhibitor	LmPK inhibitor	NS1 inh	RE007 growth inh	NS1 inh valid
CN(C)c1ccc(CNC(=O)CCn2cccn2)cc1	·	-12.8%	-17.3%	·	·	·	·
CCCCOc1ccccc1NC(=O)c1ccc(=O)[nH]c1	1.6%	9.6%	-0.8%	1.4%	?	-0.8%	0.7
Cc1cccc(N2C(=O)NC(=O)C3(Cc4cc(C)ccc4N(C)C3)C2=O)c1 (stereo not drawn)	-26.4%	?	5.4%	-0.8%	4.47µM*	14.2%	13.1
C#CCOc1ccc(/C=C2/C(=O)NN(c3ccc(F)cc3)C2=O)cc1OC	-3.3%	-1.1%	-8.5%	-1.8%	3.55µM*	-5.4%	36.9
Cn1nc(-c2ccccc2)c(C#N)c1Sc1cccc(Cl)c1	1.0%	22.8%	-5.0%	7.4%	?	-20.2%	-13.5
CC(=O)Nc1cccc(NC(=O)CSc2cn(CC(=O)N3CCCCCC3)c3ccccc23)c1	·	0.1%	-8.9%	·	·	·	·
COc1ccc(-c2cc(C(=O)O)n(Cc3ccccc3)n2)cc1	·	4.7%	1.1%	·	·	·	·
COc1cccc(CNC(=O)CCC2CCCN(C(=O)c3ccoc3)C2)c1 (stereo not drawn)	-0.2%	-18.9%	-4.5%	-0.8%	2.5%	9.7%	·
O=C(COC(=O)c1cccc(S(=O)(=O)N2CCOCC2)c1)Nc1nc(-c2ccccc2Cl)cs1	·	-19.5%	-3.7%	-2.6%	11.2µM*	7.4%	?
CCc1ccc(C2C(C(=O)Nc3ccc(Cl)cc3)=C(C)Nc3ncnn32)cc1 (stereo not drawn)	·	0.3%	0.4%	·	·	·	·
Cc1ccc(-c2n[nH]c(=S)n2C)cc1	-8.3%	0.0%	-18.3%	1.3%	13.1%	15.0%	·
CCCCn1c(SCC(=O)NC(C)CC)nc2ccc(N3CCOCC3)cc2c1=O (stereo not drawn)	?	?	2.6%	-2.2%	20.6%	-6.9%	·
CCCCCCn1c(COc2ccccc2F)nnc1SCC(=O)c1c(N)n(C)c(=O)n(C)c1=O	5.7%	-7.2%	·	-1.8%	?	·	-3.5
COc1ccc2[nH]c(=O)c(CNc3cccc(C)c3)cc2c1	?	-34.7%	1.7%	1.7%	2.82µM*	0.1%	0.2
O=C1/C(=C/c2ccc(Cl)cc2)SC(=S)N1CCC(=O)N1CCCCC1CCO (stereo not drawn)	·	-5.1%	-6.8%	-7.2%	-1.1%	-13.5%	·
CCN(Cc1ccccc1)Cc1c(O)ccc2c(=O)c(-c3ccccc3Cl)c(C(F)(F)F)oc12	·	-2.7%	1.4%	·	·	·	·
Cc1cc(NC(=O)COC(=O)c2cccc(S(=O)(=O)N3CCOCC3)c2)no1	3.1%	-3.4%	-1.3%	-2.1%	-5.9%	8.5%	·
CN(C)CCCN1C(=O)C(O)=C(C(=O)c2cc3ccccc3o2)C1c1ccccc1 (stereo not drawn)	?	-28.7%	2.8%	4.2%	-12.5%	-2.4%	·
